These results are taken from PubChem BioAssay (NCATS).

Common to all, as to assay: Confirmatory Screen for Target Class Profiling of Small Molecule Inhibitors of Methyltransferases (AID 1745852); on activity change, negative = inhibition: on the % scale 0 is the no-effect control and ±100 the full control effect
The target in experiment [1] is Catechol O-methyltransferase (Homo sapiens) (UniProt P21964). Conditions: MTase-Glo luminescence, SAH detection, recombinant enzyme; measured here: COMT max response; stronger effect = lower value.
Chain of Catechol O-methyltransferase (Homo sapiens) (P21964 whole entry, looked up): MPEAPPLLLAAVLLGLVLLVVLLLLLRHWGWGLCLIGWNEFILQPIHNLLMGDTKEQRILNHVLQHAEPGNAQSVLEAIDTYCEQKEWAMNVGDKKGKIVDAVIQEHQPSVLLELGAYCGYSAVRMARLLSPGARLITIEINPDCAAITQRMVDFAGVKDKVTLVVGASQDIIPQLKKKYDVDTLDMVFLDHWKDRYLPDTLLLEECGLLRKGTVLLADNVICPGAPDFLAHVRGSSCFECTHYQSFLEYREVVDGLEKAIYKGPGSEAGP
Experiment [2] concerns the target Guanidinoacetate N-methyltransferase (Homo sapiens) (UniProt Q14353). Conditions: MTase-Glo luminescence, SAH detection, recombinant enzyme; activity change, negative = inhibition: at 57.3 µM (top of the series) unless noted; series mostly up to 57.3 µM.
In experiment [3] the target is Nicotinamide N-methyltransferase (Homo sapiens) (UniProt P40261). The conditions noted are these: MTase-Glo luminescence, SAH detection, recombinant enzyme; measured here: NNMT max response; stronger effect = lower value.
Chain of Nicotinamide N-methyltransferase (Homo sapiens) (P40261 whole entry, looked up): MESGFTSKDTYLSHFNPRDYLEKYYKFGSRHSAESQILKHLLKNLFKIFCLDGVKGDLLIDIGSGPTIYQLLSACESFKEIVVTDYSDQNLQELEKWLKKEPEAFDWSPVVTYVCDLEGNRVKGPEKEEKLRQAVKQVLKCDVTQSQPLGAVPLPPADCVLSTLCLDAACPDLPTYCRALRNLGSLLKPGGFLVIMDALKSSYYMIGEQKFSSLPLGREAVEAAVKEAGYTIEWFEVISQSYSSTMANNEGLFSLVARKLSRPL
Experiment [4] has as its target Phenylethanolamine N-methyltransferase (Homo sapiens) (UniProt P11086). The conditions noted are these: MTase-Glo luminescence, SAH detection, recombinant enzyme; measured here: PNMT max response; stronger effect = lower value.

Calls of active or inactive are those of the source. The call rests on the fitted dose curve.
Potency means the concentration at half of the fitted maximal effect.

Chain of Phenylethanolamine N-methyltransferase (Homo sapiens) (P11086 whole entry, looked up): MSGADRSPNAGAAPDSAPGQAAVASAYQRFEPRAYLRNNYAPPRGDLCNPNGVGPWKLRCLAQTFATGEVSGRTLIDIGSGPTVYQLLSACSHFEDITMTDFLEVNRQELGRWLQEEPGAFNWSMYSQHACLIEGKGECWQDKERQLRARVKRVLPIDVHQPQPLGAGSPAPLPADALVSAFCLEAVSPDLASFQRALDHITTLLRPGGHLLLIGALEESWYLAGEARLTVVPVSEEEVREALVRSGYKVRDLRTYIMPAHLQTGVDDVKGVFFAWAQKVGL

For `CCCC1c2cccn2CCN1C(=O)Nc1cccc(C(F)(F)F)c1` (stereo not drawn), the activity is -5.53% in experiment [1], -7.32% in experiment [3] and -5.65% in experiment [4]. For the same compound, the activity change, negative = inhibition in experiment [2] is -0.7%.
Taken in the same sequence, the figures for `COc1ccc(N2C(=O)c3ccc(-c4ccco4)n3CC2(C)C(=O)NCc2ccccc2)cc1OC` (stereo not drawn) were -7.65%, -17.5%, -3.81% and -2.41%.
Regarding `O=C(O)c1ccc(Nc2nc3ccccc3n3cnnc23)cc1`, the activity in experiment [1] was -82.3%; in experiment [3] it was -79.6%; in experiment [4], -46%. Also, in experiment [2], the Potency is 19.3 µM (active).
As for `O=C(c1cc(-c2ccccc2)n[nH]1)N1CCc2c(nc(-c3ccccc3)[nH]c2=O)C1`, the activity in experiment [1] came to 4.33%; in experiment [3], 3.92%; in experiment [4] it was 5.63%. Besides, in experiment [2], the activity change, negative = inhibition came out at 7.17%.
As to `N#Cc1cnc(N2CC3CCC(C2)N3CC(F)(F)F)s1`, the activity in experiment [1] was -0.326%; in experiment [3], -7.9%; in experiment [4], -0.128%. In addition, the activity change, negative = inhibition in experiment [2] is -4.72% [at 85.7 µM].
On to `CCN(CC)CCCNC(=O)CCc1nnc2n(CCc3ccccc3)c(=O)c3ccccc3n12`, for which the activity was -3.69% in experiment [1], -11.7% in experiment [3] and 2.52% in experiment [4]. Besides, the activity change, negative = inhibition in experiment [2] was -1.16%.
`CC(CNC(=O)c1nnn2c1c(=O)[nH]c1cc(F)ccc12)c1ccccc1` (stereo not drawn): the activity in experiment [1] is -11.1%; in experiment [3] it was -18.2%; in experiment [4], -15.8%. Further, the Potency in experiment [2] is 0.271 µM (active).
With `CN1C(=O)C(c2ccccc2)CC12CCN(c1ccnc(N)n1)CC2` (stereo not drawn), the activity is 6.59% in experiment [1], 7.63% in experiment [3] and 10.4% in experiment [4]. Moreover, in experiment [2], the activity change, negative = inhibition came to 9.95%.
For `COCCn1ccc2c(C3=CCOCC3)nc(-c3cccc4[nH]ccc34)cc21`, in that order: -2.42%, -12.7%, -36.9% and -9.46% [at 85.7 µM].
On to `O=C(CCCc1nnc2n3nc(-c4ccccc4)nc3c3ccccc3n12)NCCCN1CCCCC1`, for which the activity was -1.71% in experiment [1], 2.5% in experiment [3] and 0.451% in experiment [4]. Besides, the activity change, negative = inhibition in experiment [2] is 0%.
For the compound `COC1CCN(c2cc(-c3ccsc3)nc3c(C)noc23)CC1`, the figures for the activity in experiment [1], in experiment [3] and in experiment [4] were -4.15%, -17% and -10.4%, respectively. Further, in experiment [2], the activity change, negative = inhibition is -0.422% [at 85.7 µM].
Regarding `Cc1ccsc1CCNC(=O)Cn1c(=O)oc2cc(S(=O)(=O)N3CCCC3)ccc21`, the results for the activity in experiment [1], in experiment [3] and in experiment [4] were -8.14%, -5.53% and -81.8%, respectively. In addition, the activity change, negative = inhibition in experiment [2] is -1.17%.
In the case of `CC1(C(=O)NC2CCCC2)Cn2c(c(-n3cccc3)c3ccccc32)C(=O)N1Cc1ccccn1` (stereo not drawn), the activity in experiment [1] is 1.3%; in experiment [3], -46.2%; in experiment [4] it was 0%. The activity change, negative = inhibition in experiment [2] came out at 1.85%.
In the case of `CCN(CC)CCCNC(=O)CCc1nnc2n(Cc3ccc(Cl)cc3)c(=O)c3ccccc3n12`, the activity in experiment [1] was 4.07%; in experiment [3], -5.57%; in experiment [4], 0%. Also, the activity change, negative = inhibition in experiment [2] came out at 0%.
As to `O=C1c2ccccc2C(=O)c2cc(S(=O)(=O)N(CCO)CCO)ccc21`, the activity in experiment [1] was -23%; in experiment [3], -1.51%; in experiment [4] it was -73.8%. Besides, in experiment [2], the activity change, negative = inhibition was determined as 2.27%.
For `O=C(Cn1c(=O)oc2cc(S(=O)(=O)N3CCCC3)ccc21)Nc1cccc(Cl)c1`, in that order: -1.16%, 4.81%, -49.8% and 0%.
For the compound `Cc1ccc(Cn2c(=O)c3ccccc3n3c(CCC(=O)N4CCC(N5CCCCC5)CC4)nnc23)cc1`, the figures for the activity in experiment [1], in experiment [3] and in experiment [4] were -6.25%, -14.2% and -2.33%, respectively. Moreover, the activity change, negative = inhibition in experiment [2] is -4.42%.
